# A selection: hits, their analogues and other compounds. The true share with any hit is near 7.3%.
# uPA generation: blocks generation of uPA at the cell surface. AID 540303. Potency, µM (highest dose often 38.3 µM), for the others: top-dose activity change, negative = inhibition, usual class: inhibitors. cell surface uPA generation assay, qHTS. hit rate 0.31% among 330,000; active = well fitted inhibition curve with a large enough effect; inconclusive = small, poorly fitted or top-dose-only effect; inactive = no such curve, though single readings can be large or run the other way; tested in mouse RAW 264.7 cells; note: % is set by controls: 0 for no effect and ±100 for the full control effect; nearly all actives have a fitted effect of over 55% in size
# Rab9 promoter act: activators of Rab9 promoter; AID 485297; Potency, µM (titrated, usually from 9.22 µM), for inactives: top-dose activation, negative = inhibition, hits mostly activators; Huh7 Rab9 promoter-luciferase reporter, luminescence, 24 h; hit rate 2.8% among 320,000; note: % of control where 0% means no effect; nearly all actives have a fitted effect of over 60% in size
#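 Luciferase signal after 10 min detection reagent at ambient indicates Rab9 promoter upregulation; stably transfected Huh7 cells were treated 24 h with compound in DMSO at 37 °C, 5% CO2.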
# FLuc modulator: counter-screen for miR-21 project: firefly luciferase inhibitors or activators; P08659; purified FLuc, Km substrates, luminescence inhibition; Potency, µM (doses to about 57.5 µM), for inactives: at the top dose activity change, negative = inhibition, usual class: inhibitors; hit rate 6.9% among 360,000; AID 588342;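 note: plate controls were vehicle for no effect and reference inhibitor for full effect; nearly all actives have a fitted effect of over 55% in size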
# Target sequence (P08659 whole entry, looked up): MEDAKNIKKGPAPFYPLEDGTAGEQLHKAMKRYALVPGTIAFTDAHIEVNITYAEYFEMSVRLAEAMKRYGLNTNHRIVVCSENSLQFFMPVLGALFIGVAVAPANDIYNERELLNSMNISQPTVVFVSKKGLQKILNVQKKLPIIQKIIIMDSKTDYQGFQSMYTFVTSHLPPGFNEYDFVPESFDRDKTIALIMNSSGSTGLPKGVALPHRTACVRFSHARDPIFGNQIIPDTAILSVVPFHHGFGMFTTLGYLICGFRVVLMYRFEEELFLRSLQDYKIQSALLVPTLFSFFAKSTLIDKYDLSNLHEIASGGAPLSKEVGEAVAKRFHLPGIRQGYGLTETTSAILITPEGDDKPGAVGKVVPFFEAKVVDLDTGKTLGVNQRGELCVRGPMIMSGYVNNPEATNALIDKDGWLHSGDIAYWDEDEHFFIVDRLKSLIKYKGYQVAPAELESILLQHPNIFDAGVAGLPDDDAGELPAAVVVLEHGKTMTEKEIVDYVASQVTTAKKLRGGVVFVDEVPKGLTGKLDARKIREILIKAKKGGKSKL
#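 Purified P. pyralis luciferase (10nM final) with 10uM D-luciferin and 10uM ATP (Km levels) in 50mM Tris acetate pH 7.5, 10mM Mg acetate, 0.01% Tween-20, 0.05% BSA; qHTS 6-point titration, ~60 µM downward; luminescence read.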
# NPC1 promoter act: activators of NPC1 promoter; Huh7 NPC1 promoter luciferase reporter, 24 h; Potency, µM (doses to about 9.22 µM), without a hit: at the top dose activation, actives largely listed as activators; hit rate 2.4% among 320,000; AID 485313; note: % of control where 0% means no effect; nearly all actives have a fitted effect of over 60% in size
#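 Cells: Huh7 expressing luciferase under the NPC1 promoter, 1500/well. Seeded 2 h, compound added, incubated 24 h at 37 °C. Luciferase reagent, 10 min ambient, then luminescence.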
# ELG1 genotoxic: inducers of genotoxicity in HEK293T ELG1-luciferase cells | HEK293T ELG1-luciferase reporter, luminescence, 16 h | Potency, µM (doses to about 46 µM), for the others: top-dose activity change, positive = activation, actives largely listed as activators | hit rate 1.3% among 330,000 | AID 504466; note: % of control where 0% means no effect; nearly all actives have a fitted effect of over 60% in size
#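 Genotoxicity was scored as increased ELG1-luciferase reporter signal, measured by ONE-Glo luminescence (30 min, room temperature). Compound or vehicle exposure of the HEK293T reporter cells lasted 16 hr at 37°C.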
# SMN2 splice enh: SMN2 splice variant enhancement; HEK293 SMN2-luciferase splicing reporter, luminescence, 30-36 h; hit rate 2.8% among 210,000; Potency, µM (titrated, usually from 46.1 µM), for the others: at the top dose activity change, positive = activation, actives largely listed as activators; note: % of control where 0% means no effect; nearly all actives have a fitted effect of over 55% in size
#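 HEK293 cells carry an SMN2 minigene-luciferase reporter in which exon 7 inclusion puts luciferase in frame. Cells were seeded at 2000 cells/well, attached for 10-12 hours, then exposed to compounds for 30-36 hours at 37C before ONE-Glo luminescence.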
# An asterisk follows results filed as active; ? = inconclusive; . = no result given; [ ] = remark or other dose. Unless noted, calls come from the whole dose curve; as a rule, active = well fitted curve in the direction sought with a large enough effect; inconclusive = small, poorly fitted or top-dose-only effect, or another doubt; inactive = no such curve, though single readings can be large; an effect the other way counts as inactive or inconclusive. Potency is the fitted concentration of half-maximal effect.
SMILES,uPA generation,Rab9 promoter act,FLuc modulator,NPC1 promoter act,ELG1 genotoxic,SMN2 splice enh
CCCCN(C)CCNC(=O)c1cc2cc3ccc(OC)cc3nc2o1,-13%,-15%,0%,-3%,-2%,.
Cc1cc(C)nc(NC(=O)c2cc(-c3ccc4c(c3)OCO4)nc3ccccc23)c1,-6%,-3%,?,-2%,-9%,.
COc1ccc(CNC(=O)c2cc(-c3ccc(OC)c(OC)c3)nc3n[nH]c(-c4ccc(C)cc4)c23)cc1,.,.,-4%,.,.,.
CC(=O)C1C=CC(C)(C(=O)O)C2C=C(C)C(=O)C(C)(O)C12 (stereo not given),-1%,.,.,.,.,.
CCC(=O)Nc1ccc(NC(=S)NC(=O)c2oc3ccccc3c2C)cc1,1%,-4%,0%,-4%,10%,9%
CCCCCCCC/C=C\CCCCCCCCOC[C@H](COP(=O)([O-])OCC[N+](C)(C)C)OC(C)=O,.,.,.,.,.,-2%
COC(=O)c1cc(-c2ccc(OC)cc2F)nc2nc(SC)[nH]c(=O)c12,0%,2%,15µM*,3%,0%,.
COC(=O)c1ccc(/C=N/NC(=S)NCCN2CCOCC2)cc1,0%,-5%,1%,-1%,-1%,-2%
CC(C)NC(=O)CN1C(=O)c2cccnc2Sc2ccccc21,.,.,-10%,.,.,.
COc1ccccc1-n1cnc2cc(NCc3ccccc3O)ccc21,-8%,13%,?,-2%,6%,.
CCc1ccc2nc(N)sc2c1,?,3.5µM*,11µM*,2.2µM*,?,20µM*
Cc1cc(N2CCOCC2)nc2ccc(NC(=O)C3CCC(C)CC3)cc12 (stereo not given),-4%,5%,1%,-7%,-2%,-16%
COc1ccccc1CNC(=O)c1cn(C)c2ccc(S(=O)(=O)N3CCC(C)CC3)cc2c1=O,.,.,5%,.,.,2%
N[C@H](Cc1ccccc1)C(=O)O,.,.,.,.,.,-6%
O=C(NNC(=O)c1ccc(O)cc1O)c1ccc(-c2ccccc2)cc1,-27%,-5%,19µM*,-6%,-4%,.
COc1ccc(C=C(C#N)c2ccc(OC)cc2)cc1,-9%,.,.,.,.,.
CCOC(=O)CSc1nc2cccnc2n1C,3%,-13%,-2%,1%,0%,8%
Fc1ccc2nc(N3CCCC3)sc2c1,0%,?,12µM*,2.2µM*,?,13µM*
COc1cc(/C=N/NC(=O)c2cc(-c3ccccc3)nc3ccccc23)cc(OC)c1O,-7%,2%,24µM*,-5%,-3%,.
Cc1nn2c(=O)cc(COC(=O)c3cccc(NC(=O)c4cccs4)c3)nc2s1,.,.,0%,.,.,.
CC1CCC(NC(=O)Cn2ncc3ccccc32)CC1 (stereo not given),-10%,?,?,?,10µM*,?
CC(=O)N1N=C(c2ccc(C)cc2)OC1c1ccc(Br)cc1 (stereo not given),4%,9%,-3%,-1%,-3%,.
O=[N+]([O-])c1ccc(N=Cc2sc3ccccc3c2O)cc1,10%,?,?,22%,8.2µM*,25µM*
C=CCn1c(C)cc(C(=O)COc2nncc3ccccc23)c1C,-2%,?,15µM*,1.4µM*,10µM*,?
CCCCOc1ccc(C(=O)Nc2ccc(S(=O)(=O)Nc3nc(C)cc(C)n3)cc2)cc1,.,.,?,.,.,-20%
SMILES,uPA generation,Rab9 promoter act,FLuc modulator,NPC1 promoter act,ELG1 genotoxic,SMN2 splice enh
CCC(=O)Nc1ccc(NC(=O)c2ccco2)cc1,?,2.8µM*,19µM*,2.8µM*,?,27%
COc1ccc(C(=O)NCCSC2CCCCC2)cc1,-4%,?,13µM*,?,?,16µM*
Cc1ccc(-c2nc3cc(N)ccc3o2)cc1,-14%,0.45µM*,0.6µM*,0.45µM*,0.33µM*,0.71µM*
COc1ccc2sc(NC(=O)c3ccco3)nc2c1,?,0.35µM*,0.76µM*,0.5µM*,?,?
CC(=O)Nc1c(C)nn(-c2ccccc2)c1N1CCC(C(=O)NCc2cccc(Cl)c2)CC1,.,.,-9%,.,.,.
COc1ccc(/C=C/c2c(-c3ccc(OC)cc3)oc(=O)c3cc(OC)c(OC)cc23)cc1,-1%,.,.,.,0%,.

# From PubChem
